Numbering of substitutions follows the chain as printed; changes in the protein carry UniProt numbers. In all, about 16,000 sequences were measured (“ka relative to ugcaugu”: median about 0.096, highest 2% from about 0.35 on). The sample holds the highest values, similar sequences and a random draw of the others, so the mix is not that of the screen.

T1: RBFOX1 RRM RbFoxmut (Fox-RRM*) (Homo sapiens, UniProt Q9NWB1 109-208, R118D;E147R;N151S;E152T)
T1 sequence: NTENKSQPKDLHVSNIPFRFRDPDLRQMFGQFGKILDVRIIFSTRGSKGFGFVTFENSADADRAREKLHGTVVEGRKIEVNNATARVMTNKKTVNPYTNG

B1: GGUACGA (DNA:RNA)
RNA: GGGAGACCGGAAUUCAGAUUGUCCGGUACGAUUAAAUCCCGUCGUAGCCACCA
DNA 1: CAATCTGAATTCCGGTCTCCC
DNA 2: TGGTGGCTACGACGGGATT
B2: ACUUUAC (DNA:RNA)
RNA: B1 RNA with G25A, G26C, A28U, C29U, G30A, A31C
DNA 1: CAATCTGAATTCCGGTCTCCC
DNA 2: TGGTGGCTACGACGGGATT
B3: GACGUGU (DNA:RNA)
RNA: B1 RNA with G26A, U27C, A28G, C29U, A31U
DNA 1: CAATCTGAATTCCGGTCTCCC
DNA 2: TGGTGGCTACGACGGGATT
B4: AGUGAAA (DNA:RNA)
RNA: B1 RNA with G25A, A28G, C29A, G30A
DNA 1: CAATCTGAATTCCGGTCTCCC
DNA 2: TGGTGGCTACGACGGGATT
B5: AGUUGGG (DNA:RNA)
RNA: B1 RNA with G25A, A28U, C29G, A31G
DNA 1: CAATCTGAATTCCGGTCTCCC
DNA 2: TGGTGGCTACGACGGGATT
B6: ACUUACC (DNA:RNA)
RNA: B1 RNA with G25A, G26C, A28U, C29A, G30C, A31C
DNA 1: CAATCTGAATTCCGGTCTCCC
DNA 2: TGGTGGCTACGACGGGATT
B7: GACUUUG (DNA:RNA)
RNA: B1 RNA with G26A, U27C, A28U, C29U, G30U, A31G
DNA 1: CAATCTGAATTCCGGTCTCCC
DNA 2: TGGTGGCTACGACGGGATT
B8: UGUCUUG (DNA:RNA)
RNA: B1 RNA with G25U, A28C, C29U, G30U, A31G
DNA 1: CAATCTGAATTCCGGTCTCCC
DNA 2: TGGTGGCTACGACGGGATT
B9: UGGUCUG (DNA:RNA)
RNA: B1 RNA with G25U, U27G, A28U, G30U, A31G
DNA 1: CAATCTGAATTCCGGTCTCCC
DNA 2: TGGTGGCTACGACGGGATT
B10: UGUCGUC (DNA:RNA)
RNA: B1 RNA with G25U, A28C, C29G, G30U, A31C
DNA 1: CAATCTGAATTCCGGTCTCCC
DNA 2: TGGTGGCTACGACGGGATT
B11: UGUCUGG (DNA:RNA)
RNA: B1 RNA with G25U, A28C, C29U, A31G
DNA 1: CAATCTGAATTCCGGTCTCCC
DNA 2: TGGTGGCTACGACGGGATT
B12: UGGUCGC (DNA:RNA)
RNA: B1 RNA with G25U, U27G, A28U, A31C
DNA 1: CAATCTGAATTCCGGTCTCCC
DNA 2: TGGTGGCTACGACGGGATT
B13: UGUUGUC (DNA:RNA)
RNA: B1 RNA with G25U, A28U, C29G, G30U, A31C
DNA 1: CAATCTGAATTCCGGTCTCCC
DNA 2: TGGTGGCTACGACGGGATT
B14: UCCUGUC (DNA:RNA)
RNA: GGGAGACCGGAAUUCAGAUUGUCCUCCUGUCUUAAAUCCCGUCGUAGCCACCA
DNA 1: CAATCTGAATTCCGGTCTCCC
DNA 2: TGGTGGCTACGACGGGATT
B15: UGCUGUC (DNA:RNA)
RNA: B14 RNA with C26G
DNA 1: CAATCTGAATTCCGGTCTCCC
DNA 2: TGGTGGCTACGACGGGATT
B16: UGUCUUC (DNA:RNA)
RNA: B14 RNA with C26G, C27U, U28C, G29U
DNA 1: CAATCTGAATTCCGGTCTCCC
DNA 2: TGGTGGCTACGACGGGATT
B17: CCGAUCU (DNA:RNA)
RNA: B1 RNA with G25C, G26C, U27G, C29U, G30C, A31U
DNA 1: CAATCTGAATTCCGGTCTCCC
DNA 2: TGGTGGCTACGACGGGATT
B18: CACUUGA (DNA:RNA)
RNA: B1 RNA with G25C, G26A, U27C, A28U, C29U
DNA 1: CAATCTGAATTCCGGTCTCCC
DNA 2: TGGTGGCTACGACGGGATT
B19: CACUUAG (DNA:RNA)
RNA: B14 RNA with U25C, C26A, G29U, U30A, C31G
DNA 1: CAATCTGAATTCCGGTCTCCC
DNA 2: TGGTGGCTACGACGGGATT
B20: GAAAGCU (DNA:RNA)
RNA: B1 RNA with G26A, U27A, C29G, G30C, A31U
DNA 1: CAATCTGAATTCCGGTCTCCC
DNA 2: TGGTGGCTACGACGGGATT
B21: CAGCAUU (DNA:RNA)
RNA: B14 RNA with U25C, C26A, C27G, U28C, G29A, C31U
DNA 1: CAATCTGAATTCCGGTCTCCC
DNA 2: TGGTGGCTACGACGGGATT
B22: UUAAACA (DNA:RNA)
RNA: B1 RNA with G25U, G26U, U27A, C29A, G30C
DNA 1: CAATCTGAATTCCGGTCTCCC
DNA 2: TGGTGGCTACGACGGGATT
B23: CCUGGCA (DNA:RNA)
RNA: B1 RNA with G25C, G26C, A28G, C29G, G30C
DNA 1: CAATCTGAATTCCGGTCTCCC
DNA 2: TGGTGGCTACGACGGGATT
B24: AUGCAUG (DNA:RNA)
RNA: B14 RNA with U25A, C26U, C27G, U28C, G29A, C31G
DNA 1: CAATCTGAATTCCGGTCTCCC
DNA 2: TGGTGGCTACGACGGGATT
B25: AUGCAGA (DNA:RNA)
RNA: B1 RNA with G25A, G26U, U27G, A28C, C29A
DNA 1: CAATCTGAATTCCGGTCTCCC
DNA 2: TGGTGGCTACGACGGGATT
B26: AUGCAUC (DNA:RNA)
RNA: B14 RNA with U25A, C26U, C27G, U28C, G29A
DNA 1: CAATCTGAATTCCGGTCTCCC
DNA 2: TGGTGGCTACGACGGGATT
B27: GUCCAUC (DNA:RNA)
RNA: B14 RNA with U25G, C26U, U28C, G29A
DNA 1: CAATCTGAATTCCGGTCTCCC
DNA 2: TGGTGGCTACGACGGGATT
B28: AUGCAUA (DNA:RNA)
RNA: B1 RNA with G25A, G26U, U27G, A28C, C29A, G30U
DNA 1: CAATCTGAATTCCGGTCTCCC
DNA 2: TGGTGGCTACGACGGGATT
B29: AUCCAUC (DNA:RNA)
RNA: B14 RNA with U25A, C26U, U28C, G29A
DNA 1: CAATCTGAATTCCGGTCTCCC
DNA 2: TGGTGGCTACGACGGGATT
B30: AACCGUG (DNA:RNA)
RNA: B14 RNA with U25A, C26A, U28C, C31G
DNA 1: CAATCTGAATTCCGGTCTCCC
DNA 2: TGGTGGCTACGACGGGATT
B31: GGCUGGA (DNA:RNA)
RNA: B1 RNA with U27C, A28U, C29G
DNA 1: CAATCTGAATTCCGGTCTCCC
DNA 2: TGGTGGCTACGACGGGATT

The target in this test is T1, RBFOX1 RRM RbFoxmut (Fox-RRM*). Nature of the test: EMSA; HiTS-Eq, 1 nM pool, 10 min; buffer printed only for the single-RNA assays: 10 mM Tris pH 7.5, 150 mM NaCl, 3.4 mM EDTA, 0.001% NP-40, 30 C. As to conditions: tags: His6 N-terminal (pET28a); label: 5' 32P. The procedure, abridged: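 Purified RbFox RRM (wild type or mutant) was equilibrated for 10 min in 50 µL with 1 nM of a 5′-radiolabelled pool of RNA with 7 randomized nucleotides, its flanks annealed to DNA oligonucleotides, across increasing protein concentrations. Free RNA was separated by 8% native PAGE, excised, reverse-transcribed, PCR-barcoded and sequenced on an Illumina HiSeq 2500. Relative association constants came from read-count changes of each variant against the control reaction, normalised to the cognate motif.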
For the molecule B1, the binding signal is 0.165 KA relative to UGCAUGU. As to B2, the binding signal is 0.114 KA relative to UGCAUGU. As for B3, the binding signal is 0.15 KA relative to UGCAUGU.

For the molecule B4, the binding signal was 0.095 KA relative to UGCAUGU. As for B5, the figure is 0.0708 KA relative to UGCAUGU; as for B6, 0.0997 KA relative to UGCAUGU. As for B7, the binding signal was 0.0901 KA relative to UGCAUGU. The value for B8 was 0.674 KA relative to UGCAUGU; that for B9 was 0.374 KA relative to UGCAUGU. Consider B10, for which the binding signal was 0.119 KA relative to UGCAUGU. The value for B11 was 0.196 KA relative to UGCAUGU.

Take B12: the binding signal is 0.114 KA relative to UGCAUGU.

Regarding B13, the binding signal was 0.468 KA relative to UGCAUGU. As for B14, the figure is 0.164 KA relative to UGCAUGU; as for B15, 0.331 KA relative to UGCAUGU. The value for B16 was 0.201 KA relative to UGCAUGU; that for B17 was 0.0341 KA relative to UGCAUGU; that for B18 was 0.114 KA relative to UGCAUGU. As to B19, the binding signal was 0.16 KA relative to UGCAUGU. As for B20, the figure is 0.0545 KA relative to UGCAUGU; as for B21, 0.107 KA relative to UGCAUGU; as for B22, 0.0699 KA relative to UGCAUGU. With B23, the binding signal was 0.148 KA relative to UGCAUGU.

Regarding B24, the binding signal was 0.951 KA relative to UGCAUGU. As for B25, the figure is 0.125 KA relative to UGCAUGU; as for B26, 0.446 KA relative to UGCAUGU; as for B27, 0.0764 KA relative to UGCAUGU. As for B28, the figure is 0.161 KA relative to UGCAUGU.

B29: the binding signal was 0.1 KA relative to UGCAUGU.

Regarding B30, the binding signal is 0.109 KA relative to UGCAUGU. Consider B31, for which the binding signal is 0.0732 KA relative to UGCAUGU.
